IL-1B inflam inh: qHTS for Inhibitors of Inflammasome Signaling: IL-1-beta AlphaLISA Primary Screen | THP-1 LPS/ATP IL-1B secretion, AlphaLISA, 16 h; active compounds read low | actives 4.7% (n = 360,000) | activity change, % at 57.5 µM; in the data active means activity change below about -50%; inconclusive means mostly about -30% to -49%
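THP-1 cells pretreated 1 hr with compounds (up to 57.5 uM final), then stimulated with LPS (250 ng/mL final) plus ATP (1.25 mM final); secreted IL-1B measured by AlphaLISA after 16 hr, decreased signal indicating inhibition.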
HT1080-NT tox: qHTS for induction of synthetic lethality in tumor cells producing 2HG: qHTS for the HT-1080-NT fibrosarcoma cell line. actives 1.6% (n = 360,000). Potency, µM (highest dose often 46.1 µM), most hits filed as cytotoxic. HT-1080-NT fibrosarcoma viability, CellTiter-Glo ATP luminescence, 48 h;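 further: NT is the 2HG producing partner of a matched IDH1 knockdown line; nearly all actives have a fitted effect of over 55% in size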
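Viability by CellTiter-Glo luminescence after 48 h compound exposure at 37C of HT-1080-NT cells (750/well, RPMI, 5% FBS). % activity scaled between DMSO wells and medium-only wells, then curve-fitted and categorized by curve class.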
TDP1 cell CPT: qHTS for Inhibitors of human tyrosyl-DNA phosphodiesterase 1 (TDP1): qHTS in cells in presence of CPT; chicken DT40 Tdp1-/-;hTDP1 cells + 20 nM CPT, ATP luminescence, 48 h; Potency, µM (highest dose often 46.2 µM), usual class: inhibitors; actives 12% (n = 420,000); AID 686979, 2013; further: nearly all actives have a fitted effect of over 55% in size
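Chicken DT40 Tdp1-/- cells complemented with human TDP1, 400 cells/well, exposed to compounds plus 20 nM camptothecin for at least 48 h at 37 C; viability read as ATP content by CellTiter-Glo luminescence.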
HT1080 IDH1KD tx: qHTS for induction of synthetic lethality in tumor cells producing 2HG: qHTS for the HT-1080-IDH1KD cell line; actives 2% (n = 360,000); Potency, µM (doses to about 46.1 µM), actives largely listed as cytotoxic; HT-1080 IDH1 knockdown viability, ATP luminescence, 48 h
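After a 2 h attachment period, IDH1KD HT-1080 cells took pin-transferred compound for 48 h at 37 °C; ATP-based luminescence after 10 min room-temperature reagent incubation reported viability.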
DT40 TDP1 no CPT: qHTS for Inhibitors of human tyrosyl-DNA phosphodiesterase 1 (TDP1): qHTS in cells in absence of CPT; DT40 Tdp1-/- hTDP1 cells, no CPT, ATP luminescence, 48 h; Potency, µM (titrated, usually from 46.2 µM), actives largely listed as inhibitors; actives 15% (n = 420,000); further: nearly all actives have a fitted effect of over 55% in size
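No-CPT arm: Tdp1-/-;hTDP1 DT40 cells (400/well) plus compounds, incubated ≥48 hr at 37 °C. Readout CellTiter-Glo luminescence.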
Each line names hits and unclear results; the compound was inactive in the other large screens. The list is not random: actives were taken first. Their share in the collection is about 19%. Unless noted, the call rests on the fitted dose curve; in most records, active means well fitted curve in the direction sought with a large enough effect; inconclusive means small, poorly fitted or top-dose-only effect, or another doubt; inactive means no such curve, though single readings can be large; an effect the other way counts as inactive or inconclusive.

COc1ccc(NC(=O)CCOc2ccc(C)cc2)cc1S(=O)(=O)N1CCCCC1	TDP1 cell CPT inconclusive, DT40 TDP1 no CPT inconclusive
CC(C)CC(=O)Nc1ccc(C(=O)CN2C(=O)NC3(CCOc4ccccc43)C2=O)cc1 (stereo not drawn)	TDP1 cell CPT 18µM
COc1ccc(CCNC(=O)Cc2c(C)c3cc(OC)c(OC)cc3oc2=O)cc1	none (no result: IL-1B inflam inh, HT1080-NT tox, HT1080 IDH1KD tx)
CCCN(C(=O)c1cc2c(s1)-c1c(C)cccc1OC2)c1ccc(OCC)cc1	TDP1 cell CPT 5.2µM, DT40 TDP1 no CPT 5.2µM (no result: IL-1B inflam inh, HT1080-NT tox, HT1080 IDH1KD tx)
COc1ccc(C(C#N)C2(C)OCCO2)cc1OC (stereo not drawn)	none
CCCc1nc2oc3c(NCc4ccccn4)ncnc3c2c2c1COC(C)(C)C2	TDP1 cell CPT 15µM, DT40 TDP1 no CPT 15µM
COc1ccc(C(=O)N2CCN(c3ccccc3OC)CC2)cc1	none
O=C(NCC(c1ccco1)N1CCN(c2ccccc2)CC1)C(=O)NC1CCCC1 (stereo not drawn)	TDP1 cell CPT inconclusive, DT40 TDP1 no CPT inconclusive
Cc1nn(Cc2c(Cl)cccc2Cl)c(C)c1NC(=O)CCCn1nc([N+](=O)[O-])c(Cl)c1C	TDP1 cell CPT inconclusive, DT40 TDP1 no CPT 20.6µM
O=C(NCCCc1nc2ccccc2n1CCCOc1ccccc1)C1CCCCC1	TDP1 cell CPT 11µM, DT40 TDP1 no CPT 10µM (no result: IL-1B inflam inh, HT1080-NT tox, HT1080 IDH1KD tx)
COc1ccc(NC(=S)Nc2ccc3nc(C)c(C)nc3c2)cc1	none
CC(C)[C@H](NS(=O)(=O)c1cccc(Cl)c1)C(=O)OCC(=O)N1CCN(c2ccccc2)CC1	TDP1 cell CPT 23µM, DT40 TDP1 no CPT 26µM
CC(C(=O)Nc1ccc(Cl)cc1)N1C(=O)NC2(CCCC2)C1=O (stereo not drawn)	TDP1 cell CPT inconclusive, DT40 TDP1 no CPT 21µM
CCC(C)(C)C1CCc2[nH]nc(C(=O)NCc3ccc(OC)cc3)c2C1 (stereo not drawn)	TDP1 cell CPT 23µM, DT40 TDP1 no CPT 15µM
O=c1[nH][nH]c(-c2ccccc2O)c1C(C[N+](=O)[O-])c1cccc(Cl)c1 (stereo not drawn)	TDP1 cell CPT inconclusive, DT40 TDP1 no CPT inconclusive
Cc1c(C(=O)N2CCCC2)sc2ncnc(NCCCN3CCOCC3)c12	none (no result: IL-1B inflam inh, HT1080-NT tox, HT1080 IDH1KD tx)
O=C(NCc1ccccc1CN1CCCC1)C1CCN(S(=O)(=O)c2ccc(F)c(F)c2)CC1	IL-1B inflam inh -50.5
Cc1ccc(NC(=O)N2CCC(CN3CCCC3)CC2)c(C)c1	none (no result: IL-1B inflam inh, HT1080-NT tox, HT1080 IDH1KD tx)
COc1ccccc1C(=O)N1[C@@H](C(C)C)COc2cc(Br)ccc2S1(=O)=O	TDP1 cell CPT inconclusive, DT40 TDP1 no CPT 16µM
CCC(CC)c1nc(C#N)c(NCc2ccccc2)o1	HT1080-NT tox inconclusive, TDP1 cell CPT 23µM, HT1080 IDH1KD tx inconclusive, DT40 TDP1 no CPT 21µM
COc1ccc(C(C)=NOC(=O)c2c(-c3ccccc3Cl)noc2C)cc1CN1CCOCC1	IL-1B inflam inh inconclusive, TDP1 cell CPT inconclusive, DT40 TDP1 no CPT 7.3µM
Cc1ccc(C(=O)NC(=S)N2CC(C)OC(C)C2)cc1[N+](=O)[O-] (stereo not drawn)	HT1080-NT tox 3.5µM, TDP1 cell CPT inconclusive, HT1080 IDH1KD tx 2.8µM, DT40 TDP1 no CPT inconclusive
Cc1ccc(-c2nc(CS(=O)CC(=O)N3CCN(c4ccc(Cl)cc4)CC3)c(C)o2)cc1 (stereo not drawn)	TDP1 cell CPT 16.4µM, DT40 TDP1 no CPT 20.6µM (no result: IL-1B inflam inh, HT1080-NT tox, HT1080 IDH1KD tx)
O=C(COC(=O)c1ccc(Cl)c(S(=O)(=O)N2CCCCCC2)c1)NCc1ccccc1	TDP1 cell CPT 23.1µM, DT40 TDP1 no CPT inconclusive
CCOc1cc(/C=N/NC(=O)Cc2ccc(C(F)(F)F)cc2[N+](=O)[O-])c(Br)cc1OC	TDP1 cell CPT inconclusive, DT40 TDP1 no CPT inconclusive
COc1ccc(NS(=O)(=O)c2cc(NC(=O)c3ccco3)ccc2N2CCCCC2)cc1	TDP1 cell CPT inconclusive, HT1080 IDH1KD tx inconclusive, DT40 TDP1 no CPT 18µM
CCC(=O)N1CCc2cc(S(=O)(=O)NCCC(=O)Nc3ccc(N(CC)CC)cc3C)ccc21	TDP1 cell CPT inconclusive, DT40 TDP1 no CPT 23µM (no result: IL-1B inflam inh, HT1080-NT tox, HT1080 IDH1KD tx)
COc1ccc(Nc2nc3ccccc3n3cnnc23)cc1Cl	TDP1 cell CPT inconclusive
CCCCCCCCCCCCCCCCCC(=O)OCC(O)CO (stereo not drawn)	none (no result: IL-1B inflam inh, HT1080-NT tox, HT1080 IDH1KD tx)
CN1CCN(c2ncnc3scc(-c4ccccc4Cl)c23)CC1	IL-1B inflam inh inconclusive, TDP1 cell CPT inconclusive, DT40 TDP1 no CPT 9.2µM
CCOC(=O)N1CCN(c2c(N3CC=C(c4ccccc4)CC3)c(=O)c2=O)CC1	TDP1 cell CPT 21µM, DT40 TDP1 no CPT 16µM
O=C(CN1C(=O)NC2(CCCC2)C1=O)OCCOc1cccc(Br)c1	IL-1B inflam inh -60, TDP1 cell CPT inconclusive, DT40 TDP1 no CPT inconclusive
Cc1ccc(-n2c(C)c3c(C)nnc(C)c3c2C)cc1N	TDP1 cell CPT 21µM, DT40 TDP1 no CPT inconclusive
COc1ccccc1N1CCN(C(=O)c2ccc(NS(=O)(=O)c3ccc(C)cc3)cc2)CC1	TDP1 cell CPT inconclusive, DT40 TDP1 no CPT inconclusive
C/C=C1\C(OC2OC(CO)C(O)C(O)C2O)OC=C(C(=O)OC)C1CC(=O)OCC1C(C)C(OC(=O)CC2C(C(=O)OC)=COC(OC3OC(CO)C(O)C(O)C3O)/C2=C\C)CC1C(CO)CO (stereo not drawn)	none
CC(/C=N/NC(=O)c1nn(C)c(C)c1Br)=C\c1ccccc1	none
O=C(Cc1cccs1)N(Cc1ccco1)C1(C(=O)NC2CCCCC2)CCCCC1	IL-1B inflam inh inconclusive, TDP1 cell CPT 15µM, DT40 TDP1 no CPT 18µM
CCCC[C@@H]1C[C@H]1[C@@H](NC(=O)c1cccs1)c1ccc(C(F)(F)F)cc1	TDP1 cell CPT inconclusive, DT40 TDP1 no CPT 21µM
COc1ccc(NS(=O)(=O)c2cc(NC(=O)c3cnc(C)cn3)ccc2N2CCCCC2)cc1	TDP1 cell CPT inconclusive, DT40 TDP1 no CPT inconclusive
